Among the data in PubChem BioAssay (NCI) are growth values, retold here.

This is part of a sample that, as a whole, favours compounds with a hit. Of some 83,000 tested, about 20% had one in any assay.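 Method: cells in 96-well plates; compound added at one concentration; 48 h incubation; percent growth measured; values under 10 scored active.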 Values without a mark were called inactive. The source made the active and inactive calls.

The test system of the experiment is MDA-MB-231 breast. Description: NCI-60 one-dose screen, 48 h (100 = growth as untreated, 0 = no growth, -100 = all killed). The conditions noted are these: 10 µM unless noted.
On to `COc1ccc(-c2cnc3ccnn3c2-c2cc(OC)c(OC)c(OC)c2)cc1`, for which the growth is 50.3%. Under `COc1cc2cc(C(=O)Nc3ccccc3)c(N)nc2cc1OC` stands -49.6% (active); under `O=C(C=P(c1ccccc1)(c1ccccc1)c1ccccc1)CCl`, 16.2%. Next, `CCCCCCCCCCCCCCCCS(=O)(=O)Nc1cc(C(=O)NN)cc(C(=O)NN)c1`: 58.2%; `COS(=O)(=O)CCN(CCOS(C)(=O)=O)S(C)(=O)=O`: 109%. Next, `CCn1c(CN2CCN(Cc3ccccc3)CC2)nc2cc(NC(=O)c3cccs3)ccc21`: -90.6% (active); `CC(=O)c1ccc(-n2c(-c3cc(-c4ccsc4)n[nH]3)n[nH]c2=S)cc1`: 105%. Take `CCN(CC)Cc1cc(Nc2ccnc3cc(Cl)ccc23)cc(-c2ccc(Cl)cc2)c1O`: the growth was 48.7%. On to `O=C(NCC(c1ccsc1)N1CCCCCC1)c1ccc(C(F)(F)F)cc1` (stereo not given), for which the growth was 85.1%. Next, `COc1cc(NC(C)CCCN)c2ncccc2c1Oc1ccc(Cl)cc1` (stereo not given): 42.4%; `O=C(c1ccccc1)N(CCCCl)C(=O)N(CCCCl)C(=O)c1ccccc1`: 85.7%; `COc1ccc(C2=CC(c3ccc(OC)cc3Br)N3C=CSC3=N2)cc1` (stereo not given): 75%. On to `CC(=O)c1nn(-c2ccccc2)/c(=N\N=C\c2coc3ccc(F)cc3c2=O)s1`, for which the growth was 88.3%. Under `O=C(c1ccc(C(F)(F)F)c(Cl)c1)N(Cc1ccc(Cl)cc1)c1ccc(-c2cc(C(F)(F)F)[nH]n2)c(O)c1` stands -35.7% (active); under `C/C(=N\OC(=O)Nc1cccc(Cl)c1)c1ccccc1`, 103%.
